# Laboratory results published in PubChem BioAssay (NCI).
# Compounds without any hit were thinned out: in the full panel of roughly 83,000, 20% have a hit.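 Plates (96-well) were seeded with cells, treated with compound at one concentration, and incubated for 48 hours before percent growth was determined.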 Unmarked numbers belong to inactive results. Activity calls are given as the source filed them. The calls were made as follows: active = growth percent below 10; inactive = the rest.
# Key:
# Assay in all cases: NCI-60 one-dose screen, 48 h (100 = growth as untreated, 0 = no growth, -100 = all killed)
# Details in all cases: 10 µM unless noted
# HCT-15 colon = test system: HCT-15 colon
# HT29 colon = test system: HT29 colon
# SNB-75 CNS = test system: SNB-75 CNS
# SNB-19 CNS = test system: SNB-19 CNS
# U251 CNS = test system: U251 CNS
# PC-3 prostate = test system: PC-3 prostate
# SK-MEL-5 melanoma = test system: SK-MEL-5 melanoma
# UACC-62 melanoma = test system: UACC-62 melanoma
# LOX IMVI melanoma = test system: LOX IMVI melanoma
# SK-MEL-28 melanoma = test system: SK-MEL-28 melanoma
Compound,growth (HCT-15 colon),growth (HT29 colon),growth (SNB-75 CNS),growth (SNB-19 CNS),growth (U251 CNS),growth (PC-3 prostate),growth (SK-MEL-5 melanoma),growth (UACC-62 melanoma),growth (LOX IMVI melanoma),growth (SK-MEL-28 melanoma)
O=C(/C=C/c1ccc(Cl)cc1)c1cccc(Nc2nc(Nc3ccccc3)nc(Nc3ccccc3)n2)c1,83.9%,99.1%,71.9%,111%,82.7%,87.9%,85.6%,96.9%,88.2%,100%
CCCC(O)Cn1ncc(C(=O)OCC)c1NC(=O)NCc1ccccc1F (stereo not given),105%,81.1%,98.9%,102%,93.8%,93.4%,93.2%,86.3%,93.9%,110%
COc1cc(OC)cc(C2=C3CC[C@@H]4[C@H](CC[C@]5(C)C(=O)CC[C@@H]45)C3=CC3C(O)c4cccnc4N4C(=O)COC234)c1 (stereo not given in full),100%,104%,72.9%,92%,93.8%,94.7%,98.1%,94.1%,95.9%,115%
COc1cccc(NC(=O)Cn2cc(CN3CCN(c4ccnc5cc(Cl)ccc45)CC3)nn2)c1,89.8%,98%,75.5%,88.7%,96.3%,67.4%,59.3%,75.8%,86.8%,102%
O=C1Nc2ccccc2[C@]12CC(c1ccccc1)=NN2,31.6%,15.8%,62.2%,52.7%,38.9%,38.5%,30.2%,19.5%,40.2%,59.2%
CNC(=O)c1cc(Oc2ccc3nc(NC(C)=O)sc3c2)ccn1,106%,110%,84.4%,106%,98.4%,96.3%,101%,98.8%,93.2%,105%
O=C(Nc1ccc(-c2nc(N3CCOCC3)c3cccn3n2)cc1)Nc1cccnc1,6.69% (active),7.6% (active),-26.5% (active),5.92% (active),7.85% (active),3.8% (active),-71.5% (active),-28.6% (active),-1.37% (active),-17.3% (active)
O=C1Nc2ccc(I)cc2C1=O,101%,93.8%,79.8%,98.3%,93.8%,86.7%,101%,92.3%,75.8%,104%
COC(=O)c1c2c(c(C)[n+]([O-])c1C)C(=O)C=C(NCc1ccc(OC)cc1)C2=O,-43.9% (active),3.5% (active),-97% (active),-73.8% (active),-45.7% (active),-6.9% (active),-96.6% (active),-75.1% (active),-12% (active),-6.37% (active)
CC(C)NC1CCC(Nc2ccnc3cc(Cl)ccc23)CC1 (stereo not given),99.1%,77.5%,83.7%,109%,87.7%,78.6%,90.8%,97.3%,86.6%,101%
COC1C[C@H](O[C@@H]2C[C@H](O[C@@H]3C[C@H](O[C@@H]4C(=O)c5c(cc6cc(O[C@H]7C[C@@H](O[C@H]8C[C@@H](O)[C@H](O)C(C)O8)[C@H](O)C(C)O7)c(C)c(O)c6c5O)C[C@H]4C(OC)C(=O)[C@@H](O)[C@@H](C)O)OC(C)[C@H]3O)OC(C)[C@@H]2O)OC(C)[C@@H]1O (stereo not given in full),44.3%,-8.54% (active),-59% (active),0.994% (active),0.915% (active),9.36% (active),-37.9% (active),-64.7% (active),-3.35% (active),-22.9% (active)
COC(=O)c1cc(-c2ccc(OC)cc2)[nH]c1N/N=C/c1c(Cl)cccc1Cl,16.4%,-56.5% (active),-10.6% (active),19.1%,7.09% (active),16.2%,-2.73% (active),21.3%,24.2%,34%
CC(C)=CCC[C@](C)(O)[C@H]1CC[C@]2(C)[C@@H]1CC[C@@H]1[C@@]3(C)Cc4nccnc4C(C)(C)[C@@H]3CC[C@]12C,70.4%,42%,91.6%,94%,78.2%,44.6%,65.8%,66.9%,83.7%,95.6%
Cn1c(=O)c2[nH]c(N/N=C/c3ccccc3Br)nc2n(C)c1=O,100%,106%,97.6%,109%,111%,98.4%,103%,96.6%,104%,107%
Clc1ccc2c(c1)N(c1ncnc3ccc(-c4cnc5[nH]ncc5c4)cc13)CC2,25%,19.3%,-16.8% (active),42.8%,39.8%,23.8%,46.5%,8.23% (active),18.4%,44.1%
CN([O-])c1nc(N(C)[O-])nc(N2CCOCC2)n1.CN([O-])c1nc(N(C)[OH2+])nc(N2CCOCC2)n1.[Fe+3],104% [100 µM],102% [100 µM],96.1% [100 µM],108% [100 µM],38.7% [100 µM],65.9% [100 µM],95.5% [100 µM],81.6% [100 µM],38.9% [100 µM],-26.4% [100 µM] (active)
CC(=O)Nc1nc2ccc(NS(=O)(=O)c3cccc4c(N(C)C)cccc34)cc2[nH]1,72.9%,63%,31%,52.3%,70.2%,60.2%,21.5%,27.3%,53.6%,57.9%
O=C(Cn1cc(CN2CCCCCC2)nn1)Nc1ccc2c(ccn2Cc2ccccc2)c1,93.3%,70.5%,76.1%,98.8%,80.8%,82.2%,87%,96.9%,98.2%,99.9%
S=C1CCSC(=S)N1CCCN1C(=S)CCSC1=S,51.4%,67.8%,70%,89.7%,83.2%,69.1%,91.5%,50.4%,38.2%,86.6%
O=C(CI)NC1Oc2ccccc2-c2oc(=O)c(-c3ccccc3)cc21 (stereo not given),-83% (active),-55% (active),-20.9% (active),80.8%,-48.6% (active),-72.8% (active),85.5%,-22.8% (active),-82.8% (active),46.3%
C=CCc1c2c(c(OC)c3ccoc13)C(=O)/C(=C/c1ccccc1OC)O2,45.2%,44.6%,35.8%,73%,46.2%,55.2%,98%,46.4%,38.3%,81.1%
O=C1N(Cc2ccccc2Cl)c2ccccc2C12NN=C(c1cccc(Cl)c1)S2 (stereo not given),0.214% (active),94.4%,16.7%,20.9%,-30% (active),-64.3% (active),14.5%,-44.3% (active),-19.4% (active),7.1% (active)
O=C1N[C@@H]2NC(=[N+]3CCOCC3)N[C@@H]2N1,104%,110%,94.5%,96%,97.2%,106%,101%,90.1%,98.3%,101%
Cc1ccc(C(C(N)=O)C(C(N)=O)c2ccccc2)cc1 (stereo not given),110%,109%,114%,109%,104%,105%,117%,119%,108%,123%
Cn1c(-c2ccc(Br)cc2)c(O)c(=O)c2c(F)cccc21,23.9%,36.6%,92.2%,52.8%,34.3%,105%,54.2%,37.6%,40.2%,67.2%
CO/N=C(/C)c1ccc(NC(=O)CSc2nnc(-c3ccncc3)n2-c2ccccc2)cc1,73%,78%,-16.6% (active),30.4%,17.4%,49.9%,25.2%,26.1%,65.5%,64.9%
